Assay outcomes: PubChem, several laboratories
Fh CTSL1 inh: counter-screen for PFM18AAP inhibitors: inhibitors of F. hepatica cathepsin L1; recombinant F. hepatica cathepsin L1, Z-Leu-Arg-MCA fluorescence; inhibition, % at 5.96 µM; 0.49% of 300,000 active; AID 1906;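 active = inhibition above the mean of all tested compounds plus 3 SD, set per screening campaign, cut at about 17% in these data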;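 note: 0% = plate median of test compound wells and 100% = 1 µM Z-Phe-Ala-diazomethylketone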
APOBEC3G inh: inhibitors of human APOBEC3G DNA deaminase; recombinant A3G, ssDNA deamination FAM/TAMRA fluorescence; inhibition, % at 20 µM; 0.28% of 330,000 active;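 active = inhibition of at least 40% at 20 µM, with no more than 30% in the related APOBEC3A deaminase screen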;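 note: plate controls were DMSO wells with A3G for no effect and wells lacking A3G enzyme for full effect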
APOBEC3A inh: human APOBEC3A DNA deaminase inhibition | recombinant A3A, FAM/TAMRA ssDNA deamination fluorescence | P31941 | inhibition, % at 20 µM | 0.41% of 330,000 active;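 active = at least 40% inhibition at 20 µM here, with at most 30% in a related deaminase screen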;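 note: plate controls were A3A with DMSO for no effect and wells lacking A3A enzyme for full effect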
Target sequence (P31941 whole entry, looked up): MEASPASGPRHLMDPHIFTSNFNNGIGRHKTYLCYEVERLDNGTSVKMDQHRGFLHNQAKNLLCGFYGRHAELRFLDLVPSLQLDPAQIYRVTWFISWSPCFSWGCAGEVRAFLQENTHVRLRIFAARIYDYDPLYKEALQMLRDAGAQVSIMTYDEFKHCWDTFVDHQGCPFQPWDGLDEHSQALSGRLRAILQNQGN
HGIII-sPLA2 inh: Inhibits HGIII-sPLA2 liposome hydrolysis, primary screen; 0.56% of 370,000 active; QFRET BODIPY PC-A2 liposome hydrolysis, fluorescence; inhibition, % at 12.2 µM;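 active = inhibition above mean plus 3 SD of compounds lying within the high and low control bounds, cut at about 19% in these data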;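 note: 0% = median of test compound wells and 100% = no enzyme DMSO wells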
NALP1 yeast inh: blocks the NALP1 inflammasome reconstituted in yeast; S. cerevisiae NALP1/ASC/caspase-1 growth, X-gal OD620, 72 h; inhibition, % at 10 µM; 0.61% of 280,000 active; in the data active = inhibition mostly above about 24%, no sharp cut-off; inactive = mostly below about 32%
A3A conf: APOBEC3A (human) deaminase inhibition, confirmed; shares compounds with APOBEC3A inh; recombinant A3A, ssDNA deaminase UDG fluorescence assay; inhibition, % at 20 µM; 63% of 1,400 active;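 active = inhibition reaching a set limit, 80% of the first screen's cutoff, at 20 µM in any replicate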;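 note: plate controls were DMSO wells with A3A for no effect and wells lacking A3A enzyme for full effect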
UDG A3A counter: inhibits UDG, flagging false APOBEC3A inhibitors; shares compounds with APOBEC3A inh; UDG counterscreen, FAM/TAMRA uracil oligo fluorescence; inhibition, % at 20 µM; 1,000 tested, under 10 active; call rule not given here
* = called active by the depositor; . = no result given. Rows were chosen to be rich in hits. Some 2% of all compounds tested hit in one or more screens of this group.

SMILES	Fh CTSL1 inh	APOBEC3G inh	APOBEC3A inh	HGIII-sPLA2 inh	NALP1 yeast inh	A3A conf	UDG A3A counter
Cc1ccc(/C=C/c2ccc(N(C)C)cc2)[n+](C)c1	2.1	5.6	59.8*	0.6	-7.6	66.9*	-2.9
CC1CCN(S(=O)(=O)c2ccc(NC(=O)CN3C(=O)NC(C)(c4ccccc4)C3=O)cc2)CC1 (centres undefined)	1.2	4.5	49.0*	-32.5	.	-3.3	.
CCCCCCCn1ccc(=N)cc1	2.6	18.9	74.3*	4.4	7.1	74.3*	-1.0
CN1CCN(S(=O)(=O)c2cccc(C(=O)N3CCN(c4ccccc4F)CC3)c2)CC1	.	14.9	44.5*	-0.2	.	44.6*	-2.9
CC1(c2ccc(Cl)cc2)NC(=O)N(CC(=O)Nc2ccc(N3CCCCC3)cc2)C1=O (centres undefined)	-5.3	-5.8	44.6*	7.2	.	-6.0	-2.9
CCCCCn1c(=O)[nH]c2cc(C(=O)NCCN3CCC(C)CC3)ccc2c1=O	-3.1	-9.6	-3.8	.	7.9	.	.
C[n+]1cccc(C2C(C#N)=C(N)Oc3c2ccc2ccccc32)c1 (centres undefined)	7.3	15.3	41.0*	-2.5	10.0	30.6*	-1.4
CCN1CCN(c2ccc(S(=O)(=O)N3CCCCC3)cc2NC(=O)c2ccc(C)c(C)c2)CC1	.	.	.	2.0	.	.	.
CCCC1CCC2(CC1)CCC2OC(=S)Nc1ccccc1Br (centres undefined)	.	.	.	-0.2	.	.	.
Cc1cccc(C)c1NC(=O)C(C)Sc1n[nH]c(-c2ccncc2)n1 (centres undefined)	-4.1	-8.3	82.0*	7.0	-8.8	-10.4	1.3
CCOC(=O)[C@@]12CCC3=C1N(CCC3)C(=O)[C@H](CC(=O)N1CCSCC1)C2	.	.	.	5.1	.	.	.
CC(C)CNC(=O)C1CSCCS(=O)(=O)N1Cc1ccc(F)cc1 (centres undefined)	.	.	.	9.4	.	.	.
O=C(NCc1ccco1)c1nc(-c2ccc(F)cc2)no1	-1.2	-9.3	40.1*	-1.3	19.2	-3.1	-2.3
Cc1nn(Cc2ccc(Cl)cc2Cl)c(C)c1NC(=O)c1ccc(COc2cc(Cl)ccc2Cl)o1	2.4	-1.4	-0.2	0.4	-11.4	.	.
O=C(NC1CCCCN(Cc2ccc(Cl)cc2)C1=O)c1ccc(F)c(F)c1 (centres undefined)	.	.	.	5.1	.	.	.
CC(=O)Nc1ccc(S(=O)(=O)/N=C2/NC(=O)/C(=C\c3ccco3)S2)cc1	-0.2	14.5	59.7*	-23.6	16.4	31.6*	-4.8
Cc1ccc(OCC(=O)Nc2nnc(S(=O)(=O)N3CCC(C)CC3)s2)cc1	-0.7	20.7	43.1*	-10.2	4.7	19.6	.
CCN1CCN(c2ccc(S(=O)(=O)N3CCOCC3)cc2NC(=O)/C=C/c2ccc([N+](=O)[O-])cc2)CC1	1.6	1.2	43.3*	-7.4	.	48.3*	-3.6
O=C(COC(=O)c1nc(Cl)c(Cl)c(Cl)c1Cl)c1ccc[nH]1	-1.4	12.8	44.9*	3.2	.	3.8	.
CN(CC(=O)Nc1ccc(F)c(F)c1F)C(=O)C1=COCCO1	0.5	1.1	3.6	5.0	2.4	.	.
Cc1ccc(N(Cc2cc3cccc(C)c3[nH]c2=O)S(=O)(=O)c2ccccc2)c(C)c1	1.2	22.4	54.3*	.	18.1	66.6*	0.7
COC(=O)[C@]12C[C@H](CC(=O)NCC3CCCCC3)C(=O)N(CCc3ccc(OC)c(OC)c3)C1=C[C@H](C(C)(C)C)O[C@@H]2C	.	.	.	-9.1	.	.	.
COC(=O)C[C@@H]1CC[C@H]2[C@@H](COc3ccc(NC(=O)NC(C)C)cc3C(=O)N2C)O1	.	.	.	9.5	.	.	.
COC(=O)c1cc(S(=O)(=O)N2CCCN(C(C)=O)CC2)cn1C	.	.	.	0.2	.	.	.
CCCCOC(=O)CSc1nc(N)c(C#N)c(-c2ccc(OCC)cc2)c1C#N	3.9	-2.4	-1.6	5.2	4.5	.	.
O=c1c2ccccc2sn1-c1ccccc1F	.	.	.	11.4	.	.	.
CCN(CC)C(=O)Cn1nc(Cc2ccncc2)c2ccccc2c1=O	.	.	.	0.3	.	.	.
Cc1cccc2cc(=O)[nH]c(C)c12	7.2	18.1	40.1*	3.5	3.9	6.6	.
O=[N+]([O-])c1ccc2nc(N3CCCC3)sc2c1	4.9	17.8	44.5*	8.9	18.5	54.5*	-1.4
